Our source for the inhibition values is PubChem BioAssay AID425 (Sanford-Burnham Center for Chemical Genomics, 2006).

“And” between values parts separate entries of the source, which are not always exact repeats. Identical values can stand only once. The whole screen tested about 110,000 compounds, of which about 190 (0.17%) were called active. For the sample, actives were picked, then their nearest neighbours and some compounds at random. Potency and affinity values are given separately. A number with no mark means an inactive call. Rule as the data show it: active = inhibition above about 50%; inactive = the rest.

The target of the experiment is Dual specificity protein phosphatase 6 (Rattus norvegicus) (UniProt Q64346). Put plainly: MKP-3 phosphatase inhibitors, primary screen, biochemical, rat enzyme, in vitro (AID 425).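 Also: plate controls were vehicle for no effect and reference inhibitor for full effect.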 Particulars: recombinant MKP-3 phosphatase activity, fluorescence; at 20 µM; stronger effect = higher value.
Chain of Dual specificity protein phosphatase 6 (Rattus norvegicus) (Q64346 whole entry, looked up): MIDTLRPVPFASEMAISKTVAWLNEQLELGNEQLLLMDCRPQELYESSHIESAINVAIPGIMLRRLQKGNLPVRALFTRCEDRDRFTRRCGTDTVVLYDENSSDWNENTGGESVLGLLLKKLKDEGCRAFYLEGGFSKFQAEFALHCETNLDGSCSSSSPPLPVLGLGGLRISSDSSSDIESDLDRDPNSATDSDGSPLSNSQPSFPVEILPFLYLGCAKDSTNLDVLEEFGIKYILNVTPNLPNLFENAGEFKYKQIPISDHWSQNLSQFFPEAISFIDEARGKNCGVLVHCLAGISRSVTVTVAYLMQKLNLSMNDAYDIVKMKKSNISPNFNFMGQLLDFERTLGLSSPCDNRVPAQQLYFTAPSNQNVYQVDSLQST
The term inhibition denotes the drop in the measured response relative to a control, in per cent. For the compound `Cc1ccc(C)n1-c1ccc(C(=O)O)c(Cl)c1`, the inhibition was 28.4%.

Turning to `CCOC(=O)C1=C(O)CCn2c1nc1ccccc12`, the inhibition is -0.7% and -13.2%. As for `Cc1nc(C)n(CC(O)COc2ccc3c(c2)CCC3)n1` (configuration not stated), the inhibition is -16.3%.

Consider `COc1ccccc1CNC(=O)c1ccc(NC(C)=O)cc1`, for which the inhibition is 2.6%. The figure for `CC(=O)C(C(C)=O)C1=C(Cl)C(=O)C(=O)c2ccccc21` is 71% (active). The figure for `COc1ccc(/C=N/Nc2nnc(-c3ccccc3)c(-c3ccccc3)n2)cc1` is 0.6%; for `O=S(=O)(c1cc(Cl)cc(Cl)c1O)c1cc(Cl)cc(Cl)c1O` it is -3.1%; for `Oc1ccccc1/C=N/Nc1cc(N2CCCCC2)nc(N2CCCCC2)n1` it is -0.5%. For `O=C1C=CC2=C3Oc4c(ccc5cc(O)ccc45)C(c4ccccc4C(=O)O)C3C=CC2=C1` (configuration not stated) the value was 82.7% (active); for `COc1ccccc1CNC(=O)C(NC(=O)C1CCCCC1)C(C)C` (configuration not stated), -3.5%; for `CCOC(=O)c1nnn(-c2nonc2N)c1CNC(C)C`, 6.2%.

Take `O=C(Nc1ccc(Cl)c(-c2nc3ccccc3[nH]2)c1)c1cc2ccccc2o1`: the inhibition was 5%. The figure for `NC(=O)c1cc(NC(=O)COc2ccc(F)cc2)c(Cl)cc1Cl` is -1.1%. The figure for `CC1CCN(CCCNC(=O)c2cn(C)c3ccc(S(=O)(=O)N4CCCC4)cc3c2=O)CC1` is -3%; for `O=C(O)c1ccccc1-c1ccccc1/C=N/O` it is -1.8%; for `COc1ccc(C2(O)CC3CCC(C2)N3c2cc(C)nc(-c3ccccc3)n2)cc1` (configuration not stated) it is 7.5%.

`Cc1ccc(C)n1-c1ccc(Br)cc1C(=O)O`: the inhibition was 0.2%. The figure for `C=CCN1C(=O)/C(=C/c2ccc(Cl)cc2)C(=O)NC1=S` is 1.8%. The figure for `CN(Cc1ccccc1)S(=O)(=O)c1ccc2[nH]c(=O)oc2c1` is -2.6%; for `O=C(COc1ccc(Cl)cc1)Nc1nc(-c2ccc(Cl)cc2)cs1` it is 2.6%. For `Cc1ccc(-c2nc(NC(=O)CSc3nnnn3-c3ccccc3)ns2)cc1` the value was 2.1%; for `CCc1ccccc1OCCN(CC)CC`, 1.4%; for `CC(=O)c1ccc(NC2=C(Cl)C(=O)c3ccccc3C2=O)cc1`, -8.2%.

As to `CC(=O)Nc1ccc(S(=O)(=O)Nc2cc(C)ccc2C)cc1`, the inhibition is 0.4%. For `Cc1ccccc1C=Nc1ccc(O)cc1` the value was 112% (active); for `CC(=O)NN1C(=O)/C(=C/c2cc3c(cc2[N+](=O)[O-])OCO3)SC1=S`, 119% (active); for `CN1C(=O)NC(=O)/C(=C/c2ccc(-c3ccc([N+](=O)[O-])cc3Cl)o2)C1=O`, 12%. The figure for `CCOC(=O)c1c2c(n(C)c1CO)C(=O)C(=O)c1ccc(Br)cc1-2` is 120% (active). Turning to `COC(=O)c1c(-c2ccccc2)csc1NC(=O)CCCC(=O)O`, the inhibition was 3.6%. For `Cc1cc2n(n1)SC(Nc1ccccc1)N2` (configuration not stated) the value was 61.5% (active); for `COc1cc(C(=O)N2CCN(C3C4CC5CC(C4)CC3C5)CC2)cc(OC)c1OC` (configuration not stated), 3.7%. Take `O=C(O)c1cccc2c1NC(c1ccc(Cl)cc1)C1CC=CC21` (configuration not stated): the inhibition was 69.9% (active). The figure for `O=[N+]([O-])c1cccc(C2Nc3ccc4ccccc4c3C3C=CCC32)c1` (configuration not stated) is 8.7%; for `Cc1ccc(NC(=O)Cn2nc(C)c3ccccc3c2=O)cc1F` it is -2.5%; for `O=c1oc2cc(O)c([N+](=O)[O-])cc2cc1-c1csc(-c2ccc(Cl)cc2)n1` it is 6.8%.

As to `CCn1cc(C(=O)NC2CCCCCC2)c(=O)c2cc(S(=O)(=O)N3CCCCC3)ccc21`, the inhibition was 3.2%. The figure for `O=C(CN1C(=O)S/C(=C/c2ccccc2F)C1=O)Nc1ccccc1C(=O)O` is 6.5%; for `CC(=O)NN1C(=O)/C(=C\c2ccc(O)c([N+](=O)[O-])c2)SC1=S` it is 1.4%. For `O=C(O)c1ccc(NC(=O)c2cc3cc(Br)ccc3oc2=O)cc1` the value was 3.5%. For `O=C(O)C1Nc2ccc3ccccc3c2C2C=CCC12` (configuration not stated) the value was 91.5% (active); for `CNS(=O)(=O)c1cc(O)c2c(S(=O)(=O)NC)cccc2c1`, 6%; for `CCC(=O)N1CCc2cc(Br)cc(S(=O)(=O)N3CCN(C(=O)c4ccco4)CC3)c21`, 4.6%. On to `CC(C)c1ccc(N2C(=O)NC(=O)/C(=C/c3ccc(Br)o3)C2=O)cc1`, for which the inhibition is 58.6% (active). In the case of `Cc1ccc(-n2c(=O)c3cc4c(=O)n(-c5ccc(C)c(C)c5)c(=O)c4c(C(=O)c4ccccc4)c3c2=O)cc1C`, the inhibition was 0.3%.

With `CC(=O)c1ccc2c(c1)C1C=CCC1C(c1ccc(Cl)cc1)N2` (configuration not stated), the inhibition is 14.4%. The figure for `Cc1c(C)n(O)c2ccc3nonc3c12` is 2.7%.

In the case of `Cc1c(Cl)ccc2c1NC(C(=O)O)C1CC=CC21` (configuration not stated), the inhibition was 107% (active). For `Oc1ccc(C2Nc3ccc4ccccc4c3C3C=CCC32)cc1` (configuration not stated), the inhibition was 2.7%. The figure for `O=C(O)/C=C/c1ccc(-c2ccc(Cl)c(Cl)c2)o1` is -3.2%; for `COc1cccc2c(Cl)c(CC=C(Cl)Cl)c(C)nc12` it is 74.2% (active). The figure for `O=C(N/N=C\c1cn(Cc2ccc(Cl)c(Cl)c2)c2ccccc12)c1ccc([N+](=O)[O-])cc1` is -0.1%. For `O=C1C(=O)c2ccccc2C(O)=C1c1ccc([N+](=O)[O-])cc1` the value was -1.5%. `Cc1ccc(-c2nc(CS(=O)CC(=O)NCCC(C)C)c(C)o2)cc1` (configuration not stated): the inhibition was -10.1%.

For `COc1ccc(OC)c(CNC(=O)COc2cc(=O)n(C)c3ccccc23)c1`, the inhibition was -0.9%.

Regarding `CC1CC(=O)c2cnc(NCC3CCCO3)nc2C1` (configuration not stated), the inhibition is -7.6%.

In the case of `O=C(O)C1C2C=CC(O2)C1C(=O)Nc1ccccc1C(F)(F)F` (configuration not stated), the inhibition was 4.5%.

Take `Cc1cc(Cl)c2cc(C(=O)O)ccc2n1`: the inhibition is 3.5%. With `Cc1ccc(-c2nc(NC(=O)CSc3nnc4scc(-c5ccccc5)n34)ns2)cc1`, the inhibition was 12.3%. The figure for `COc1ccc(CCCc2nnc(SCC(=O)Nc3ncc(C)s3)o2)cc1` is -9.2%; for `Cc1ccc(S(=O)(=O)NCC(=O)N(CCc2ccccc2)CC(=O)NCc2ccco2)cc1` it is -4.7%; for `COc1ccc(OC)c(/C=c2\sc3nc(-c4cccs4)nn3c2=O)c1` it is 0.4%. The figure for `COc1ccc(/C=N/NC(=O)COc2ccc3c(C)cc(=O)oc3c2)cc1` is -1.4%; for `Oc1c(Br)cc(Br)cc1C=Nc1ccc(Cl)c2cccnc12` it is 98.2% (active); for `Cc1ccc(C)n1-c1cc(C(=O)O)cc(C(=O)O)c1` it is 32.5%.

Consider `COc1cccc(-c2cc(C(=O)NC(C)c3ccccc3)c3ccccc3n2)c1` (configuration not stated), for which the inhibition was 2.7%. For `Cc1ccc2c(c1)C1C=CCC1C(C(=O)O)N2` (configuration not stated) the value was 40.3%; for `COc1ccc(NC(=O)C2CCC(C)(C(=O)O)C2(C)C)cc1` (configuration not stated), -6.7%. For `Cc1c(C#N)c2nc3ccccc3n2c(=O)/c1=C\c1c(O)n(-c2ccc(Br)cc2)[nH]c1=O` the value was 2.8%; for `O=C(CSc1ccccn1)N/N=C\c1c[nH]c2ccccc12`, -0.6%; for `Cc1ccc(C)n1-c1cc(C(=O)O)ccc1Cl`, 101% (active). For `CC(Oc1ccc(Cl)cc1Cl)C(=O)N1CCN(Cc2ccccc2)CC1` (configuration not stated) the value was -0.2%; for `O=C(CSCc1cnn(-c2ccccc2)c1-n1cccc1)NCc1cccs1`, -0.1%; for `O=C(NCC1CCCO1)c1cc2nc(-c3ccc(F)cc3)cc(C(F)(F)F)n2n1` (configuration not stated), 2.8%.

On to `CC(=O)N(C1=C(Cl)C(=O)c2ccccc2C1=O)c1ccc(Cl)cc1`, for which the inhibition is 13.9%. As to `Nn1c(SCC(=O)NC2CCCCC2)nnc1-c1ccccc1`, the inhibition is -1.2%. The figure for `COc1ccc(-n2c(C)cc(C)nc2=O)cc1` is -1.5%. For `CCOc1ccc(NCC(=O)N/N=C/c2cc([N+](=O)[O-])ccc2O)cc1` the value was 5.2%.

Turning to `Cc1c(C)c2ccc(OCC(=O)c3ccc(-c4ccccc4)cc3)cc2oc1=O`, the inhibition is 1.8%. For `Cc1cccc2cc(=O)[nH]c(C)c12`, the inhibition is 13.2%.

Regarding `CN1C(=O)/C(=C\c2cc(Br)ccc2OCc2ccccc2)SC1=S`, the inhibition is 2.6%.

With `Cc1ccc(N=C2NC(=O)/C(=C/c3ccc(O)c([N+](=O)[O-])c3)S2)cc1Cl`, the inhibition is 82.6% (active). The figure for `Cc1ccnc(NS(=O)(=O)c2ccc(NC(=O)c3cccc(I)c3)cc2)n1` is 1.1%; for `O=C1C=C/C(=N\S(=O)(=O)c2ccc(F)cc2)c2ccccc21` it is -2%; for `O=C1NC(=S)N(c2cccc(Cl)c2)C(=O)/C1=C\c1ccc(N2CCCC2)cc1` it is 19.3%. For `CCN1C(=O)N(COC(C)=O)C2C1N(COC(C)=O)C(=O)N2CC` (configuration not stated) the value was 3.5%; for `Cc1c(NS(=O)(=O)c2ccc3c(c2)CCN3C(=O)C2CC2)c(=O)n(-c2ccccc2)n1C`, -3.7%. As to `Cc1ccccc1C(=O)Nc1cccc(C(=O)Nc2ccccc2Cl)c1`, the inhibition was 0.2%. Regarding `Cc1c(Cl)cccc1N=C1NC(=O)/C(=C/c2ccc(O)c([N+](=O)[O-])c2)S1`, the inhibition is 18.5%.

As to `O=C1C(=Cc2ccc(I)o2)C(=O)c2ccccc21`, the inhibition is 15.6%. Consider `O=C(Cc1ccccc1)Nc1cc(C(=O)O)cc(C(=O)O)c1`, for which the inhibition was 0.2%. As for `O=C(O)c1cc(S(=O)(=O)O)ccc1O`, the inhibition was -4.1%. In the case of `O=C(CCCCC(=O)NCc1cccs1)NCc1cccs1`, the inhibition is -5.6%.
